Data published in PMC5540273 (PLoS ONE, 2017).

test system: ROS1; details: concentration: 1 μM, replicates: in singlicate; n = 1
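Further: KINOMEscan kinase panel screen.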

Compound | %Inh [%]
COCCOCCOc1cc2ncc3c4ccc(C#N)cc4[nH]c3c2cc1OC | 51
CCn1c(-c2nonc2N)nc2c(C#CC(C)(C)O)ncc(OCCCCN)c21.O=C(O)C(F)(F)F.O=C(O)C(F)(F)F [GSK507274] | 0
Cn1cc(-c2[nH]c3cc(NC(=O)[C@H](N)C4CCCCC4)cc4c3c2C=NNC4=O)cn1 | 37
COc1cc(Nc2ncc3c(C)nc(-c4cc5ccccc5[nH]4)n3n2)cc(OC)c1OC [GW869516] | 0
COc1ccc(Nc2nccc(NCCNC(=O)c3cc4ccccc4s3)n2)cc1 [GSK1379896] | 9
Cl.Cl.NCC(C(=O)Nc1cc(Br)c(-c2ccnc3[nH]ccc23)s1)c1ccccc1 (centres unmarked) [GSK1269851] | 12
Cc1ccc(C)c(NC(=O)NC2CCN(c3ccnc(Nc4ccc(F)cc4)n3)C2)c1 (centres unmarked) [GSK1379720] | 0
CN1CCN(CCCNc2nccc(-c3c(-c4ccc(F)cc4)nn4cc(C(F)(F)F)ccc34)n2)CC1 [GW621581] | 0
O=C(Nc1cccc(-c2nn3ccccc3c2-c2ccnc(Nc3cccc(F)c3)n2)c1)c1c(F)ccc(F)c1Cl [GSK357952] | 18
Nc1ncc(-c2cccnc2)c2scc(-c3ccc4c(c3)CCN4C(=O)Cc3ccccc3)c12 [GSK683281] | 27
Cc1cccc(Nc2nc(N[C@H]3CCNC3)ncc2C(N)=O)c1.Cl [GSK2197149] | 32
Cc1ccc(C(=O)N2CC[C@@H](O)C2)cc1-n1c(C)cc(OCc2ccc(F)cc2F)c(Br)c1=O | 0
Cl.c1ccc(-c2ccc3c(Nc4ccc5[nH]ccc5c4)ccnc3c2)nc1 [GW440138] | 0
Cl.NC(=O)c1cccc(Nc2nccc(Nc3ccc(Oc4c(Cl)cccc4Cl)c(Cl)c3)n2)c1 [GW659009] | 0
CSc1cccc2c(-c3ccncn3)c(-c3ccc(F)cc3)nn12 [GW514786] | 0
Cl.Cl.NCC(NCc1ccc(-c2ccnc3[nH]ccc23)s1)c1ccccc1 (centres unmarked) [GSK1321565] | 60

Compound | %Inh [%]
COC(=O)Nc1nc2ccc(Oc3ccc(NC(=O)Nc4cc(C(F)(F)F)ccc4F)cc3)cc2n1C.Cl [GW692089] | 28
O=C(Nc1n[nH]c2cc(-c3ccoc3)ccc12)C1CC1 [SB-738481] | 9
Fc1ccc(-c2ncn(C3CCNCC3)c2-c2ccnc(Oc3ccc(-c4ccccc4)cc3)n2)cc1 [SB-245391] | 0
Cn1cc(-c2ccc3c(c2)CCN3C(=O)Cc2cccc(Cl)c2)c2c(N)ncnc21 [GSK2606590] | 31
Cc1ccc(S(=O)(=O)Nc2ccc(Nc3nccc(Nc4cccc5[nH]ncc45)n3)cc2)cc1 [GSK581271] | 25
O=C(O)C(F)(F)F.O=C(O)C(F)(F)F.O=c1[nH]ccc2nc(N[C@@H]3CCCNC3)nc(Nc3ccc(S(=O)(=O)N4CCOCC4)cc3)c12 [GSK2177277] | 71
C[C@@H](Oc1cc(-n2cnc3cc(-c4ccnc(NCCS(C)(=O)=O)c4)ccc32)sc1C(N)=O)c1ccccc1Cl [GSK907232] | 13
c1ccc(-c2cnc3nccnn23)cc1 [AH20685] | 0
CCCCc1nn2ncccc2c1-c1ccnc(Nc2ccc(N3CCN(C)CC3)cc2)n1 [GW684941] | 71
Cc1occc1-c1ncc(OC[C@@H](N)Cc2c[nH]c3ccccc23)cc1-c1ccc2[nH]nc(C)c2c1.O=C(O)C(F)(F)F [GSK682037] | 26
Oc1cc(Nc2ccnc3cc(I)ccc23)ccc1F [GW552771] | 0
Cc1ccc(C(=O)Nc2ccc(Nc3ccnc4cc(-c5nccs5)ccc34)cc2O)cc1.Cl [GW494702] | 0
c1ccc(-c2n[nH]cc2Nc2ccnc3ccccc23)nc1 [GW694077] | 9
C[C@@H]1CC[C@@H](C(=O)Nc2ccccc2)CN1c1cc(-c2ccc3c(N)n[nH]c3c2)nc(N)n1 [GSK2286062] | 14
CN(C)S(=O)(=O)c1cc(-c2ccc3nccc(-c4cccc(S(N)(=O)=O)c4)c3c2)cnc1N [GSK1669921] | 0
CCS(=O)(=O)c1ccc(OC)c(Nc2nccc(-c3c(-c4cccc(NC(=O)c5c(F)cccc5F)c4)nn4ncccc34)n2)c1 [GSK326180] | 0
